Key:
Type in all cases: functional
[1] = molecular target: Solute carrier family 2, facilitated glucose transporter member 1 (Homo sapiens) (UniProt P11166); test: ST_JUDE_LEISH: Cytotoxicity at 2uM final concentration against transgenic Leishmania Mexicana promastigotes LmGLUT1 that are glucose transport deficient and complemented with the human glucose transporter GLUT1. Activity is measured by DNA content using SYBR green in vitro
[2] = molecular target: Hexose transporter 1 (Plasmodium falciparum) (UniProt O97467); test: ST_JUDE_LEISH: Cytotoxicity at 2uM final concentration against transgenic Leishmania Mexicana promastigotes LmPfHT that are glucose transport deficient and complemented with the Plasmodium falciparum hexose transporter. Activity is measured by DNA content using SYBR green in vitro
[3] = molecular target: Glucose transporter (Leishmania mexicana) (UniProt O61059); test: ST_JUDE_LEISH: Cytotoxicity at 2uM final concentration against transgenic Leishmania Mexicana promastigotes LmGT2 that are glucose transport deficient and complemented with the L. Mexicana glucose transporter 2. Activity is measured by DNA content using SYBR green in vitro

Solute carrier family 2, facilitated glucose transporter member 1 (Homo sapiens), sequence (P11166 whole entry): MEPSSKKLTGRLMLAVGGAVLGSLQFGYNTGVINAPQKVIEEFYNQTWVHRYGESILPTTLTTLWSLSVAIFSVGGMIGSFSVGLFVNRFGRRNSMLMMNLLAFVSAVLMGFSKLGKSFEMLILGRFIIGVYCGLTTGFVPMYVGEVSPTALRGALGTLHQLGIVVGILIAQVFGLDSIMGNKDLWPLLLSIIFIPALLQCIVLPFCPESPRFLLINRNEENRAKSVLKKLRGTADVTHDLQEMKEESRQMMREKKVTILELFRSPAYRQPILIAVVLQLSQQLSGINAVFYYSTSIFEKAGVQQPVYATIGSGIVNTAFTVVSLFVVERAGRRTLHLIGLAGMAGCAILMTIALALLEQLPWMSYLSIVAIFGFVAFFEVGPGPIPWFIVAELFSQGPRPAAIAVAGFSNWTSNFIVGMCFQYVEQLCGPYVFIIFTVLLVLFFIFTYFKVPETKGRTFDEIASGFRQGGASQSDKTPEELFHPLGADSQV

Compound | inhibition [1] [%] | inhibition [2] [%] | inhibition [3] [%]
CCc1c(CCNCCCC(C)CCNCCc2ccc(OC)c(OC)c2CC)ccc(OC)c1OC (stereo not drawn) | 1.96 | 4.93 | 1.22
O=c1[nH]ccc2nc(N[C@@H]3CCNC3)nc(Nc3ccc4c(c3)S(=O)(=O)CC4)c12 | 5.93 | 1.38 | 4.85
c1ccc2oc(-c3cc4ccncc4cc3OC3CCNCC3)cc2c1 | -1.3 | -3.57 | -3.28
COc1ccc(NC(=O)C2CCN(CCCCCNC(=O)/C=C/c3ccc(Cl)c(Cl)c3)CC2)cc1 | 2.19 | 2.22 | 2.85
O=C(/C=C/c1ccc(Cl)c(Cl)c1)NCCCCCCN1CCCN(C(=O)Nc2cccc(Cl)c2)CC1 | -1.03 | 0.08 | -2.92
CC(C)c1ccc2[nH]c(C(=O)NC3CCC(N4CCCc5ccc(C#N)cc5C4)CC3)cc2c1 (stereo not drawn) | 3.48 | 0.9 | 1.58
O=c1cc(NCCCCNCc2cccc(C(F)(F)F)c2)[nH]c2ccccc12 | 9.62 | 7.88 | 5.78
CN1CCN(c2cc(-c3cccnc3)nc(-c3ccncc3)n2)CC1 | 5.56 | 5.65 | 3.57
O=C(NC1CCCC1)c1ccc(N2CCC(NCc3cc4cc(Cl)ccc4[nH]3)CC2)cc1 | 2.79 | 3.34 | 2.98
Fc1ccc2[nH]c(-c3ccc(-c4ccc(CNCCc5ccncc5)cc4)cc3)nc2c1 | 4.9 | 2.46 | 2.26
COc1cccc(NC(=O)c2ccc(NCCCN3CCC(C)CC3)c([N+](=O)[O-])c2)c1 | 76.1 | 41.7 | 12.8
FC(F)(F)c1ccc2[nH]ccc(=NN=Cc3ccccc3Cl)c2c1 | 2.85 | 1.66 | 1.62
CCCCC1(NC(=O)[C@@H](Nc2ccc(C#N)c3ccccc23)C2CCCCC2)CCCCC1 | -1.28 | -0.56 | -0.93
COc1ccc2nccc([C@@H](O)CN3CCC(NCc4cc5ccccc5s4)CC3)c2c1 | 5.41 | 10.3 | 0.03
Cc1cccc(-n2nc(C)c3c2NC(=O)CC3C(=O)c2ccc(Cl)s2)c1 (stereo not drawn) | 1.99 | 4.4 | 2.73
CN(C)c1ccc(-c2ccc(C(=O)NC3CCN(Cc4ccccc4F)CC3)s2)cc1 | 6.98 | 0.05 | 1.85

Reference: ChEMBL document CHEMBL3433997, “St. Jude Leishmania screening dataset” (2016)
